# Results published in PubChem BioAssay.
# Values without a mark were called inactive. Calls of active or inactive are those of the source.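 How the source made its calls, unless noted: active means inhibition above 50%; inactive means the rest.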
# Assay: antimalarial activity against Dd2 strain (AID 2302;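 active means growth inhibition above 50% at the single 2 µM test dose, taken to imply half-maximal potency below 2 µM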;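 further: 0% = DMSO untreated growth and 100% = chloroquine plus artemisinin killed control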)
# Conditions: P. falciparum Dd2 in RBCs, LDH growth readout, 72 h; at 2 µM; stronger effect = higher value
row,SMILES,growth inhibition
1,CN(C(=O)c1snnc1-c1ccccc1)C1CCN(CCCCCNC(=O)/C=C/c2ccc(Cl)c(Cl)c2)CC1,58% (active)
2,CC(C)N1CCN(C(CN2CCN(CCCOc3ccccc3-c3ccccc3)CC2)c2ccc(F)cc2)CC1 (stereo not drawn),96% (active)
3,C=CCOC(=O)N1CCC(CNCc2cccc(-c3ccc(-c4nc5c(C)cccc5[nH]4)s3)c2)C1 (stereo not drawn),82% (active)

# Assay: HepG2 cytotoxicity, primary screen, cytotoxicity control for P. falciparum antimalarial project, cell-based, ATP luminescence (AID 2303);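 further: 0% = DMSO wells and 100% = digitonin-killed cells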
# Conditions: HepG2 viability, 24-48 h, at 10 µM, stronger effect = higher value
row,SMILES,inhibition
1,Clc1ccc(-c2cc3c(NCc4ccncc4)nccc3s2)cc1,26%
2,CCN(CC)CCN(Cc1ccc(-c2ccc(C(F)(F)F)cc2)cc1)C(=O)Cn1c(SCc2ccc(F)cc2)cc(=O)c2ccccc21,50% (active)
3,O=C(Nc1ccccc1)N(Cc1ccccc1-c1cccc(CNCCc2ccccc2)c1)C1CCN(Cc2ccccc2)CC1,95% (active)
4,Cc1ccccc1N1CCN(c2ccc(C(=O)Nc3ccccc3)cc2)CC1,22%
5,CN1CCN(CCCN(Cc2cccc(-c3ccc(CNCc4ccc5c(c4)OCO5)cc3)c2)C(=O)CCC2CCCC2)CC1,91% (active)
6,Fc1ccc2nc(-c3cccc(-c4ccc(CNCc5ccccc5)cc4)c3)[nH]c2c1,27%
7,COc1cc(Cl)c(C)cc1N(Cc1ccccc1-c1ccccc1)S(=O)(=O)c1ccc(C(F)(F)F)cc1,23%
8,COc1cc(NCC(C)CNCc2cn(Cc3ccccc3)c3ccccc23)nc2ccccc12 (stereo not drawn),21%
9,O=S(=O)(c1cccc(Br)c1)N1CCCCC(c2ccc(C(F)(F)F)cc2)=N1,30%
10,COCc1nc(N)nc(N)c1-c1ccc(Cl)c(Cl)c1,4%
11,O=C(NCCCCN1CCC(c2ccc3c(c2OCC2CC2)CCCC3)CC1)c1ccc(NC(=O)c2ccc(Cl)cc2)cc1,23%
12,Cc1ccc(-c2nnc3c4ccccc4c(C)nn23)cc1S(=O)(=O)N1CCN(CCO)CC1,16%
13,COc1ccc(Nc2nccc(N3CCC(NC(=O)Nc4cc(C)ccc4C)C3)n2)cc1 (stereo not drawn),10%
14,O=c1ccc2ncc(Cl)c3c2n1CC3CN1CCC(NCc2cc3c(cn2)OCCO3)CC1 (stereo not drawn),27%
15,CC(=O)c1sc(Cc2nc3ccccc3s2)nc1C,-13%
16,CCN1CCN(c2ccc(Nc3ccnc4ccc(Br)cc34)cc2)CC1,37%
17,O=C(NCC1Cc2cc(Oc3ccccc3)ccc2O1)c1ccc([N+](=O)[O-])o1 (stereo not drawn),83% (active)
18,CCN(CC)CCN(Cc1ccc(-c2ccc(C(F)(F)F)cc2)cc1)C(=O)c1ccc(-c2ccc(NC(=O)OC)cc2C)cc1,66% (active)
19,COc1ccc(CNCCc2cccs2)cc1-c1cccc(S(=O)(=O)NCCN2CCCC2)c1,56% (active)
20,O=C(Nc1ccc(-c2cccc(-c3nc4ccc(C(F)(F)F)cc4[nH]3)c2)cc1)Nc1ccc(Cl)c(Cl)c1,42%

row,SMILES,inhibition
1,CCN(CC)CCN(Cc1ccc(-c2ccc(C(F)(F)F)cc2)cc1)C(=O)Cn1c(CCC2CCCCC2)nc(=O)c2ccccc21,32%
2,CC(Oc1ccc(NC(=O)c2cccs2)cc1)C(=O)c1ccc(Cl)cc1 (stereo not drawn),-1%
3,CC(=O)Nc1ccc(C(=O)Nc2ccc(-c3cccc(-c4nc5c(C)cccc5[nH]4)c3)cc2)cn1,36%
4,COc1ccc(-c2ccc(CNC(=O)c3ccc(C#N)cc3)c(F)c2)cc1CN1CCCN(C)CC1,6%
5,CC1CN(C(=O)c2sc3ccccc3c2Cl)CC(C)O1 (stereo not drawn),-5%
6,COc1ccc2nccc([C@@H](O)CN3CCC(NCc4ccc(OC)c(NC(C)=O)c4)CC3)c2c1,-5%
7,COc1ccc(Nc2nc(C)cc(NC3CCCC3)n2)cc1,34%
8,COc1cc2nc(NCCc3ccccc3)nc(NCc3cc(C)no3)c2cc1OC,5%
9,c1ccc2c(C3CCN(CCCCOc4ccc5c(c4)CCN(C4CCC4)CC5)CC3)c[nH]c2c1,80% (active)
10,Cc1cc(N[C@@H](Cc2ccccc2)C(=O)NCCCOC(C)C)nc(NCC2CCCCC2)n1,17%
11,COc1ccc(C(=O)CCC(=O)N(Cc2ccc(-c3ccc(CNCc4cccnc4)cn3)cc2)C2CCN(Cc3ccccc3)CC2)cc1F,30%
12,O=[N+]([O-])c1cc2c(cc1C=NNc1nc(Nc3ccccc3)nc(Nc3ccccc3)n1)OCO2,-8%
13,Cc1cccc2[nH]c(-c3cccc(-c4cccc(CN5CCN(c6ccncc6)CC5)c4)c3)nc12,47%
14,CC(C)CCn1c(Sc2ccc(C#N)c([N+](=O)[O-])c2)nnc1-c1cccc(Cl)c1,33%
15,O=C(Nc1ccc(-c2cccc(-c3nc4ccccc4[nH]3)c2)cc1)Nc1ccc(Cl)c(Cl)c1,61% (active)
16,O=C(/C=C/c1ccc(Cl)c(Cl)c1)NCCCCCCN1CCCN(C(=O)Nc2ccc(C(F)(F)F)cc2)CC1,47%
17,O=C(N[C@@H](Cc1ccccc1)C(=O)NC1CCCc2ccccc21)c1ccc(O)c(-c2ccc(Cl)c(Cl)c2)c1 (stereo partly drawn),-3%
18,CN(C(=O)c1snnc1-c1ccccc1)C1CCN(CCCCCNC(=O)/C=C/c2ccc(Cl)c(Cl)c2)CC1,44%
19,CC(C)N1CCN(C(CN2CCN(CCCOc3ccccc3-c3ccccc3)CC2)c2ccc(F)cc2)CC1 (stereo not drawn),98% (active)
20,C=CCOC(=O)N1CCC(CNCc2cccc(-c3ccc(-c4nc5c(C)cccc5[nH]4)s3)c2)C1 (stereo not drawn),11%
